Assay results: PubChem BioAssay AID1117289 (Broad Institute, 2014)
Potency and affinity values are given separately. Inconclusive results are not listed. The source made the active and inactive calls.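 Rule for the calls: active = inhibitor whose fitted half-maximal dose is at most twice the top tested dose in every run; inconclusive = runs disagree, poor fit, or flat fit inhibiting 30 to 70%; inactive = every run inactive, flat, rising or too weak.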

These compounds were tested against Endoplasmic reticulum aminopeptidase 2 (Homo sapiens) (UniProt Q6P179) (assay: ERAP2 aminopeptidase inhibitors, dose response, selectivity assay for selective ERAP1 modulator project, biochemical, plate reader, dry powder, set 2 (AID 1117289)). Conditions: purified ERAP2, Arg-AMC hydrolysis fluorescence, 1 h; series mostly up to 50 µM.
Chain of Endoplasmic reticulum aminopeptidase 2 (Homo sapiens) (Q6P179 whole entry, looked up): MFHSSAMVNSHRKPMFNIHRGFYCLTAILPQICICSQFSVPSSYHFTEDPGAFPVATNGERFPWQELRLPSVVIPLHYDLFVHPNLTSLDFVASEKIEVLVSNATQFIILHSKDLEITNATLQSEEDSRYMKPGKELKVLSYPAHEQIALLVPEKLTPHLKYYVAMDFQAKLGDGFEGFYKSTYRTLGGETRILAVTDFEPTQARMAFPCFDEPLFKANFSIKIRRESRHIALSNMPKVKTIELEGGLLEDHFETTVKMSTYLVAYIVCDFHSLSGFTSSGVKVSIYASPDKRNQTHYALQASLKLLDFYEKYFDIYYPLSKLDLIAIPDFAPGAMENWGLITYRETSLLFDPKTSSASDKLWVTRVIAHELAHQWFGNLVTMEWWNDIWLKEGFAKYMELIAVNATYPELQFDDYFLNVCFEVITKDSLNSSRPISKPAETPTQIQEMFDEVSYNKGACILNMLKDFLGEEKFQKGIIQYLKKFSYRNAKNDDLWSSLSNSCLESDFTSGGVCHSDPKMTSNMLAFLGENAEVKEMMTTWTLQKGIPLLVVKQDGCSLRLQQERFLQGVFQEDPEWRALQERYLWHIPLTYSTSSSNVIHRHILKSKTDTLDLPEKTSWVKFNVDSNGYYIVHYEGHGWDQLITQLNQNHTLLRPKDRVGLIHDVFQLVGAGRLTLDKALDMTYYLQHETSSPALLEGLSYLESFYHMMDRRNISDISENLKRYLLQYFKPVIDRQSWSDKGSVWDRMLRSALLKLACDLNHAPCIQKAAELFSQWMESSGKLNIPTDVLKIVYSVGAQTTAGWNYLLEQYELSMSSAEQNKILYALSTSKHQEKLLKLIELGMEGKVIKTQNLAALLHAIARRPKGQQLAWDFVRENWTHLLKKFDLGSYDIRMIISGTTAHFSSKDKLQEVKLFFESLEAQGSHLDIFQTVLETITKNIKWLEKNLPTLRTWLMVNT

outcome, inactive:
COc1ccc(C(=O)O)cc1S(=O)(=O)Nc1cc(C(F)(F)F)ccc1N(C)C
COc1ccc(C(=O)O)cc1S(=O)(=O)Nc1cc(F)ccc1N1CCCCC1
COc1ccc(C(=O)O)cc1S(=O)(=O)Nc1cc(C)ccc1N1CCCCC1
COc1ccc(C(=O)O)cc1S(=O)(=O)Nc1cc(C(F)(F)F)ccc1N1CCN(C)CC1
COc1ccc(C(=O)O)cc1S(=O)(=O)N1CCN(c2ccc(C(F)(F)F)cc2N)CC1
COc1ccc(C(=O)O)cc1S(=O)(=O)Nc1ccc(N2CCCCC2)cc1C(F)(F)F
COc1ccc(C(=O)O)cc1S(=O)(=O)Nc1cccc(N2CCCCC2)c1C(F)(F)F
COc1ccc(C(=O)O)cc1S(=O)(=O)N(C)c1cc(C(F)(F)F)ccc1N1CCCCC1
Cc1ccc(C(=O)O)cc1S(=O)(=O)Nc1cc(C(F)(F)F)ccc1N1CCCCC1
COc1ccc(C(=O)O)cc1S(=O)(=O)Nc1cc(C(F)(F)F)ccc1N1CCOCC1
O=C(O)c1cc(F)cc(S(=O)(=O)Nc2cc(C(F)(F)F)ccc2N2CCCCC2)c1
Cc1ccc(S(=O)(=O)Nc2cc(C(F)(F)F)ccc2N2CCCCC2)cc1C(=O)O
COc1ccc(C(=O)O)cc1S(=O)(=O)Nc1cc(C(F)(F)F)ccc1N1CCN(C(C)=O)CC1
COc1ccc(C(=O)O)cc1S(=O)(=O)Nc1cc(C(F)(F)F)ccc1N1CCCCC1
O=C(O)c1cccc(S(=O)(=O)Nc2cc(C(F)(F)F)ccc2N2CCCCC2)c1
O=C(O)c1ccc(Cl)c(S(=O)(=O)Nc2cc(C(F)(F)F)ccc2N2CCCCC2)c1
COc1ccc(C(=O)O)cc1S(=O)(=O)Nc1ccccc1N1CCCCC1
COc1ccc(C(=O)Nc2cccc(C(F)(F)F)c2)cc1S(=O)(=O)O

Activity change, negative = inhibition, inactive:
COc1ccc(C2=NN(c3ccc(C(=O)O)cc3)C(c3ccc(OC)c(OC)c3)C2)cc1 (centres undefined) 289% [at 6 µM]
